High-throughput results: PubChem, National Center for Advancing Translational Sciences (NCATS)
Pf growth 48h: Primary qHTS for delayed death inhibitors of the malarial parasite plastid, 48 hour incubation | Potency, µM (series often up to 28.7 µM), for inactives: at the top dose activity change, negative = inhibition, actives largely listed as inhibitors | P. falciparum luciferase growth in erythrocytes, 48 h | AID 504832, 2011 | 5.9% of 310,000 active; note: potency is the fitted concentration of half-maximal effect; % is set by controls: 0 for no effect and ±100 for the full control effect
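Luminescence readout; reporter = integrated firefly luciferase in P. falciparum. RBC culture at 2% hematocrit, 0.1% parasitemia final, 37 C/5% CO2; decreased signal taken as growth inhibition.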
LASV entry inh: qHTS for Inhibitors of binding or entry into cells for Lassa Virus | Lassa virus pseudotype entry inhibition, cell reporter | Potency, µM (series often up to 37.9 µM), inactives show at the top dose activity change, negative = inhibition, hits mostly inhibitors | 1.2% of 300,000 active; calls by dose curve; tested in HEK293 cells; note: potency is the fitted concentration of half-maximal effect; % is set by controls: 0 for no effect and ±100 for the full control effect; nearly all actives have a fitted effect of over 50% in size
Pf growth 96h: Primary qHTS for delayed death inhibitors of the malarial parasite plastid, 96 hour incubation; P. falciparum luciferase reporter growth, 96 h; Potency, µM (top dose mostly 28.7 µM), for inactives: at the top dose activity change, negative = inhibition, actives largely listed as inhibitors; 6.9% of 320,000 active; AID 504834, 2011; note: potency is the fitted concentration of half-maximal effect; % is set by controls: 0 for no effect and ±100 for the full control effect
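Infected RBCs, 2% Hct / 0.05% parasitemia final; luciferase-reporter P. falciparum; cpd 96 h, 37 C, 5% CO2; luciferase detection reagent; luminescence.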
MARV entry inh: qHTS for inhibitors of binding or entry into cells for Marburg Virus. 1.8% of 300,000 active. Marburg virus pseudotyped entry inhibition, cell reporter. AID 540276, 2011. Potency, µM (doses to about 37.8 µM), without a hit: at the highest dose activity change, negative = inhibition, most hits filed as inhibitors; calls by dose curve; tested in HEK293 cells; note: potency is the fitted concentration of half-maximal effect; % is set by controls: 0 for no effect and ±100 for the full control effect
Shiga toxin inh: A qHTS for Small Molecule Inhibitors of Shiga Toxin; Vero cells, Shiga toxin protein synthesis inhibition reporter; inhibition, % at 38.7 µM; 9.2% of 290,000 active; in the data active = inhibition mostly above about 28%, no sharp cut-off; inactive = mostly below about 43%; note: 0% is about no effect
CHX counter: Cycloheximide Counterscreen for Small Molecule Inhibitors of Shiga Toxin; cell reporter, cycloheximide protein synthesis inhibition counterscreen; max response, %; 12% of 300,000 active; in the data active = max response mostly above about 13%, no sharp cut-off; inactive = mostly below about 14%; note: read at 38.3 µM for the half of the compounds with a filed dose; 0% is about no effect
An asterisk follows results filed as active; ? = inconclusive; nt = no result shown; [ ] = another dose, or the depositor's remark. Most compounds without a hit are left out; they make up all but 19% or so of the library. Unless noted, calls come from the whole dose curve; as a rule, active = well fitted inhibition curve with a large enough effect; inconclusive = small, poorly fitted or top-dose-only effect, or another doubt; inactive = no such curve, though single readings can be large or run the other way.

SMILES	Pf growth 48h	LASV entry inh	Pf growth 96h	MARV entry inh	Shiga toxin inh	CHX counter
CNC(C(=O)c1ccccc1)C(OC)c1ccc(C)cc1 (stereo not drawn)	37.6%	22.5%	47.4%	0.8%	44.0*	11.4*
COc1ccc(N2C(=O)c3ccccc3NC23C(=O)N(C)c2ccccc23)cc1 (stereo not drawn)	4.7%	-1.1%	nt	-1.1%	4.6	0.9
COc1ccc(NC(=O)CSc2nc3ncccc3[nH]2)cc1OC	21.4%	6.8%	nt	1.1%	27.8	-2.0
COc1cc(/C=C2\N=C(c3c(-c4ccccc4)noc3C)OC2=O)ccc1OC(C)=O	13.1µM*	21.6%[46.1 µM]	4.0%	-13.9%[46.1 µM]	-6.0	-4.4
CCOC(=O)c1cn(CC)c2cc(N3CCOCC3)c(F)cc2c1=O	1.85µM*	0.1%	14.4%	0.0%	10.1	-2.0
CC(C)OC(=O)c1ccc(NC(=O)CSc2nc3ncccc3[nH]2)cc1	-28.5%	nt	?	nt	46.0*	22.9*
O=c1[nH]c(=S)n(C2CC2)c(O)c1C=Nc1ccc2c(c1)OCO2	28.9%	21.3%[46.1 µM]	7.4%	-2.9%[46.1 µM]	36.9	13.8*
CC(C)NC[C@@H](O)COc1cccc2ccccc12	9.28µM*	nt	?	17.8µM*	nt	nt
COc1ccc(C(=O)C2CCCN(C/C=C/c3ccccc3OC)C2)c(OC)c1 (stereo not drawn)	?	-12.3%[46.1 µM]	25.2%	?	-5.9	-3.2
Nc1ccccc1C(=O)OCC(=O)c1ccc2c(c1)OCCO2	167.7%	nt	177.3%	nt	73.8*	31.1*
CCn1cc(C(=O)NN)c(=O)c2cc(F)c(N3CCCCC3)cc21	?	nt	-6.4%	nt	21.3	-1.9
NC(N)=NC(=O)c1nc(Cl)c(N2CCCCCC2)nc1N	4.65µM*	?	9.28µM*	7.08µM*	nt	nt
O=C(COC(=O)c1ccc(Cl)nc1)c1ccc2c(c1)OCCO2	37.3%	nt	38.4%	nt	100.0*	44.2*
COc1ccc2c(c1)c1nnc(SCC(=O)NC3CC3)nc1n2C	-18.4%	?	-8.1%	24.1%[46.1 µM]	-7.7	-6.2
CCCNCC(O)Cn1c2ccccc2n2c(=O)cc(C)c(C#N)c12 (stereo not drawn)	3.7µM*	16.3%	11.7µM*	?	-1.6	1.2
CCOc1ccccc1NC(=O)c1ccc(F)c(S(=O)(=O)N2CCC3(CC2)OCCO3)c1	?	1.8%	0.0%	2.6%	-14.7	-2.5
CC(C)c1ccc(NC(=O)CSc2nc3ncccc3[nH]2)cc1	-3.7%	nt	-14.7%	nt	17.9	18.8*
O=C(Nc1c(Cl)ccc2nsnc12)c1ccco1	-4.1%	-0.7%[46.1 µM]	8.3%	2.2%[46.1 µM]	-7.6	0.9
CC(NC(=O)CNC(=O)c1ccco1)c1ccc(S(N)(=O)=O)cc1 (stereo not drawn)	32.4%	1.2%[46.1 µM]	33.3%	8.0%[46.1 µM]	-7.1	-3.1
O=C(CN1C(=O)CCC1=O)c1ccc(-c2ccccc2)cc1	78.9%	?	9.6%	?	82.8*	62.8*
CCCNC(=O)C(Cc1ccc(C(F)(F)F)cc1)NC(=O)c1ccc2ccccc2n1 (stereo not drawn)	-56.9%	nt	?	nt	nt	nt
CCCc1cc(=O)oc2cc(C)cc(OC(C)C(=O)NCC(O)c3ccccc3)c12 (stereo not drawn)	0.465µM*	nt	?	nt	-3.3	1.3
CC1CCC2(CC1)NC(=O)N(CC(=O)Nc1ccc(N3CCOCC3)cc1)C2=O (stereo not drawn)	7.5%	nt	47.2%	2.2%	-8.1	-3.6
CCCSc1nc(C)c(CC(=O)OCC)c(=O)[nH]1	14.9%	8.2%	-12.2%	0.3%	-15.3	-2.2
C=CCn1cnc2scc(-c3ccc(OC)cc3)c2c1=O	32.8%	4.2%[46.1 µM]	?	4.6%[46.1 µM]	6.3	0.5
SMILES	Pf growth 48h	LASV entry inh	Pf growth 96h	MARV entry inh	Shiga toxin inh	CHX counter
C=CCc1ccccc1OCC(O)CNC1CCCC1 (stereo not drawn)	?	nt	?	nt	-13.6	-3.7
CC(=O)Nc1ccc(NC(=O)c2ccc(N(Cc3ccccc3C)S(C)(=O)=O)cc2)cc1	nt	-16.3%[46.1 µM]	nt	?	nt	nt
O=C(NCCCn1ccnc1)c1cc2ccccc2o1	5.5%	10.1%	17.1%	8.9%[46.1 µM]	4.2	-2.9
O=C(O)c1cc(-c2cccc([N+](=O)[O-])c2)nc2ccccc12	-13.8%	7.7%	-20.8%	15.3%[46.1 µM]	2.2	-1.5
CCCCn1c(N)c(N(CC(C)C)C(=O)C2CCN(S(=O)(=O)c3ccccc3)CC2)c(=O)[nH]c1=O	?	-15.1%	?	10.3%	nt	nt
COC(=O)c1ccccc1NC(=O)CSc1nc2ncccc2[nH]1	1.9%	24.4%[46.1 µM]	16.1%	-1.3%[46.1 µM]	-12.4	1.2
COc1ccc2c(c1)c1nnc(SCC(=O)N3CCCCC3C)nc1n2C (stereo not drawn)	0.4%	-3.2%	8.28µM*	8.9%	-5.0	-4.0
CC1Cc2ccccc2N1C(=O)COC(=O)c1c2c(nc3ccccc13)CCCCC2 (stereo not drawn)	?	?	13.1µM*	?	-5.5	14.1*
COc1cccc(/C=C2\N=C(c3c(-c4ccccc4)noc3C)OC2=O)c1	8.3%	-19.4%	23.7%	19.2%	-1.0	0.7
Cc1ccc(C2(C(F)(F)F)NC(=O)N3C(=C2C#N)Nc2ccccc23)cc1 (stereo not drawn)	-9.7%	-12.7%	nt	16.8%	-8.2	-3.3
CC(C)NCC(O)COc1ccccc1-n1cccc1 (stereo not drawn)	-17.5%	nt	?	nt	nt	nt
CCCc1cc(=O)oc2cc(C)cc(OC(C)C(=O)NCCCn3ccnc3)c12 (stereo not drawn)	4.15µM*	22.5%[46.1 µM]	2.62µM*	?	-5.7	-5.4
CN1CCN(c2cc3c(cc2F)c(=O)c(C(=O)O)cn3-c2ccc(F)cc2)CC1	?	nt	6.75µM*	nt	nt	nt
Cc1ccc(Nc2nc(N)nc(CN3CCN(Cc4ccc5c(c4)OCO5)CC3)n2)cc1	10.4µM*	5.6%	nt	?	-1.5	-3.1
COc1ccc2c(c1)C1(Nc3ccccc3-c3nc4ccccc4n31)C(=O)N2C (stereo not drawn)	6.57µM*	-4.2%	14.8%	-23.2%	15.2	-1.2
CC(=O)Nc1cccc(N=NN2CCOCC2)c1	1.7%	?	?	-2.3%[46.1 µM]	-3.4	-1.7
N=c1ccn(CC(=O)c2ccc(-c3ccccc3)cc2)cc1	0.828µM*	?	?	?	-5.4	-0.7
Oc1ccc(Cl)cc1N=Nc1ccccc1	42.3%	nt	?	nt	36.8	26.6*
CC1(c2ccncc2)Nc2ccccc2-c2nc3ccccc3n21 (stereo not drawn)	3.29µM*	19.7%	2.62µM*	?	28.5	16.0*
CC(C)NCC(O)c1ccc(N)c(C#N)c1 (stereo not drawn)	-2.3%	nt	12µM*	nt	nt	nt
CC(C)(C)c1ccc(C(=O)NNc2cc(N3CCOCC3)nc(N3CCOCC3)n2)cc1	11.7µM*	-7.3%	-20.2%	-29.0%[14.2 µM]	9.5	0.8
O=C(NNc1cc(N2CCCC2)nc(N2CCCC2)n1)c1ccc([N+](=O)[O-])cc1	?	nt	66.6%	5.4%[46.1 µM]	-25.0	0.4
Cc1cc(C)c2c(N)c(C(=O)Nc3ccc(C)c(C)c3)sc2n1	48.4%	nt	31.8%	nt	123.7*	32.9*
Cc1cc(C)c2c(N)c(C(=O)Nc3ccccc3C(F)(F)F)sc2n1	nt	-13.4%[46.1 µM]	nt	nt	nt	nt
